Measured values as given in PubChem BioAssay (NCI).
This is part of a sample that, as a whole, favours compounds with a hit. Of some 79,000 tested, about 15% had one in any assay. The source made the active and inactive calls. Rule as the data show it: active = growth inhibition above about 70%; inactive = the rest.

Experiment: NCI Yeast Anticancer Drug Screen. Data for the sgs1 mgt1 strain (AID 161);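 also: 0% = growth of cultures given vehicle only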
Conditions: S. cerevisiae sgs1 mgt1 strain, at 5.0 µM (retest, dose inferred, filed as 0.5), hits give high values
How it was run: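 Inhibition of yeast growth, normalised to vehicle-treated controls, is reported for a strain bearing genetic alterations in DNA damage repair.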
In the case of O=C(CBr)N1c2ccccc2Sc2ccc3ccccc3c21, the growth inhibition is reported as 81% (active).
For CC(C)(C)CC(C)(C)N[P+](NC(C)(C)CC(C)(C)C)(NC(C)(C)CC(C)(C)C)NC(C)(C)CC(C)(C)C, the growth inhibition was 81% (active).
In the case of COc1ccc(/C=C/c2ccnnc2)c(OC)c1OC, the growth inhibition is reported as -6% (inactive).
For O=Cc1cc(-c2ccccc2)n(-c2ccccc2)c1-c1ccccc1, the growth inhibition was -6% (inactive).
With CC(=O)Oc1ccc(/C=C/c2ccncc2)cc1 the growth inhibition was -65% (inactive).
With OC(c1ccccc1)(c1ccccc1)c1ccc[cH-]1.OC(c1ccccc1)(c1ccccc1)c1ccc[cH-]1.[Fe+2] the growth inhibition was 3% (inactive).
For O=C1C=CC(=O)N1c1ccc(Cl)cc1Br, the growth inhibition was 100% (active).
In the case of Cc1c(N)nc(C2CC(=O)N2CC(N)C(N)=O)nc1C(=O)NC(C(=O)NC(C)C(O)C(C)C(=O)NC(C(=O)NCCc1nc(-c2nc(C(=O)NCCNCC(C)O)cs2)cs1)C(C)O)C(OC1OC(CO)C(O)C(O)C1OC1OC(CO)C(O)C(OC(N)=O)C1O)c1cnc[nH]1 (stereo not drawn), the growth inhibition is reported as 87% (active).
With CNC(=S)/N=c1/sc([N+](=O)[O-])c(C)n1C the growth inhibition was -7% (inactive).
With O=c1c2ccccc2ncn1Cc1ccccc1[N+](=O)[O-] the growth inhibition was 0% (inactive).
For Cc1nn(C(=O)c2ccncc2)c(C)c1N=Nc1ccccc1[N+](=O)[O-], the growth inhibition was 11% (inactive).
In the case of CCC[CH2][Ge]([CH2]CCC)([CH2]CCC)[O]C(=O)C(OC(C)=O)c1ccccc1 (stereo not drawn), the growth inhibition is reported as 98% (active).
In the case of Nc1ccc2c(c1)[nH]c(=O)c1cc(Cl)c(Cl)cc12, the growth inhibition is reported as 49% (inactive).
With CCCCCCCCCCCCSC1=C(N)C(=O)c2ccccc2C1=O the growth inhibition was 8% (inactive).
In the case of CCC(C)(C)c1ccc(OCCO)c([N+](=O)[O-])c1, the growth inhibition is reported as 15% (inactive).
With C/C(=N/O)c1cccc(C(F)(F)F)c1 the growth inhibition was -64% (inactive).
In the case of CCCCCCN(S(=O)(=O)c1ccc([N+](=O)[O-])cc1)S(=O)(=O)c1ccc([N+](=O)[O-])cc1, the growth inhibition is reported as 8% (inactive).
For N#CC1=C(N)OC(c2ccccc2)=C(C#N)C1c1ccccc1[N+](=O)[O-] (stereo not drawn), the growth inhibition was 12% (inactive).
In the case of COC1CCCCC1C(=O)C(C#N)C1CCCCC1C1CCCCC1 (stereo not drawn), the growth inhibition is reported as 7% (inactive).
In the case of COCCOC1=C(Cl)C(=O)c2c(O)ccc(O)c2C1=O, the growth inhibition is reported as 94% (active).
In the case of NC(CSSCC(N)C(=O)Nc1ccc2ccccc2c1)C(=O)Nc1ccc2ccccc2c1 (stereo not drawn), the growth inhibition is reported as 54% (inactive).
In the case of CSc1c(S(C)=O)c2ccccc2n1C (stereo not drawn), the growth inhibition is reported as 12% (inactive).
For CCCCCCCCCCCCCCCCNCCCCCCCC(=O)O, the growth inhibition was 14% (inactive).

Same assay, conditions: S. cerevisiae sgs1 mgt1 strain, at 50.0 µM (retest, dose inferred, filed as 5.0), hits give high values
In the case of CCCCCCCCCCCCCCCC1=NCCN1C, the growth inhibition is reported as 99% (active).
In the case of C=CCNC(=O)c1ccccc1C(=O)O, the growth inhibition is reported as 1% (inactive).
With O=C(Nc1ccc(Cl)cc1Cl)OC(Cn1cncn1)c1ccc(Cl)cc1Cl (stereo not drawn) the growth inhibition was 77% (active).
In the case of CC1=C(C)CC2C(=O)C(C(O)CC(C)C)=CC(=O)C2C1 (stereo not drawn), the growth inhibition is reported as 98% (active).
In the case of BrCc1ccccc1C[P+](c1ccccc1)(c1ccccc1)c1ccccc1, the growth inhibition is reported as 99% (active).
For Cc1cn(C(C#N)=C(C#N)C#N)c2ccccc12, the growth inhibition was 32% (inactive).
For O=C1OCCCOC(=O)c2cc(ccc2O)OCC#CC#CCOc2ccc(O)c1c2, the growth inhibition was -3% (inactive).
With O=[N+]([O-])c1cc2ccc(O)cc2c2ccccc12 the growth inhibition was 86% (active).
In the case of COc1cc2c(oc(=O)c3cc(C)cc(OC)c32)c2c(C3OC(C)C(O)C(C)(O)C3O)ccc(O)c12 (stereo not drawn), the growth inhibition is reported as 96% (active).
With Oc1c(Cl)cc(Cl)c(Cc2c(Cl)cc(Cl)c(O)c2Cl)c1Cl the growth inhibition was 99% (active).
With N#CI1OC(C(F)(F)F)(C(F)(F)F)c2ccccc21 the growth inhibition was 99% (active).
For c1ccc2c(c1)[nH]c1c[n+]3c(c[n+]12)[nH]c1ccccc13, the growth inhibition was 67% (inactive).
With CC1Cc2cc(O)c(O)cc2-c2cc(O)c(O)cc2CC1C (stereo not drawn) the growth inhibition was 75% (active).
With COc1ccc(C2c3cc4c(cc3OC(C)(O)C2C)OCO4)cc1 (stereo not drawn) the growth inhibition was 92% (active).
With Cc1ccc(C2(O)CC(c3ccc([N+](=O)[O-])o3)=NN2C(=O)COc2ccc(Cl)cc2)cc1 (stereo not drawn) the growth inhibition was 39% (inactive).
With CCO[Si](CC)(OCC)OCC the growth inhibition was 3% (inactive).
For C/C=C(/CCC1NCCC2c3ccccc3NC12)[Si](C)(C)C (stereo not drawn), the growth inhibition was 37% (inactive).
For O=C(CBr)N1c2ccccc2Sc2ccc3ccccc3c21, the growth inhibition was 99% (active).
For CC(C)(C)CC(C)(C)N[P+](NC(C)(C)CC(C)(C)C)(NC(C)(C)CC(C)(C)C)NC(C)(C)CC(C)(C)C, the growth inhibition was 99% (active).
With COc1ccc(/C=C/c2ccnnc2)c(OC)c1OC the growth inhibition was 5% (inactive).
For O=Cc1cc(-c2ccccc2)n(-c2ccccc2)c1-c1ccccc1, the growth inhibition was 16% (inactive).
With CC(=O)Oc1ccc(/C=C/c2ccncc2)cc1 the growth inhibition was 7% (inactive).
In the case of OC(c1ccccc1)(c1ccccc1)c1ccc[cH-]1.OC(c1ccccc1)(c1ccccc1)c1ccc[cH-]1.[Fe+2], the growth inhibition is reported as -16% (inactive).
For O=C1C=CC(=O)N1c1ccc(Cl)cc1Br, the growth inhibition was 100% (active).
With Cc1c(N)nc(C2CC(=O)N2CC(N)C(N)=O)nc1C(=O)NC(C(=O)NC(C)C(O)C(C)C(=O)NC(C(=O)NCCc1nc(-c2nc(C(=O)NCCNCC(C)O)cs2)cs1)C(C)O)C(OC1OC(CO)C(O)C(O)C1OC1OC(CO)C(O)C(OC(N)=O)C1O)c1cnc[nH]1 (stereo not drawn) the growth inhibition was 98% (active).
In the case of CNC(=S)/N=c1/sc([N+](=O)[O-])c(C)n1C, the growth inhibition is reported as 7% (inactive).
With O=c1c2ccccc2ncn1Cc1ccccc1[N+](=O)[O-] the growth inhibition was 23% (inactive).
In the case of Cc1nn(C(=O)c2ccncc2)c(C)c1N=Nc1ccccc1[N+](=O)[O-], the growth inhibition is reported as 90% (active).
With CCC[CH2][Ge]([CH2]CCC)([CH2]CCC)[O]C(=O)C(OC(C)=O)c1ccccc1 (stereo not drawn) the growth inhibition was 98% (active).
For Nc1ccc2c(c1)[nH]c(=O)c1cc(Cl)c(Cl)cc12, the growth inhibition was 70% (active).
With CCCCCCCCCCCCSC1=C(N)C(=O)c2ccccc2C1=O the growth inhibition was -5% (inactive).
With CCC(C)(C)c1ccc(OCCO)c([N+](=O)[O-])c1 the growth inhibition was 92% (active).
For C/C(=N/O)c1cccc(C(F)(F)F)c1, the growth inhibition was -63% (inactive).
With CCCCCCN(S(=O)(=O)c1ccc([N+](=O)[O-])cc1)S(=O)(=O)c1ccc([N+](=O)[O-])cc1 the growth inhibition was 48% (inactive).
In the case of N#CC1=C(N)OC(c2ccccc2)=C(C#N)C1c1ccccc1[N+](=O)[O-] (stereo not drawn), the growth inhibition is reported as -8% (inactive).
In the case of COC1CCCCC1C(=O)C(C#N)C1CCCCC1C1CCCCC1 (stereo not drawn), the growth inhibition is reported as 7% (inactive).
With COCCOC1=C(Cl)C(=O)c2c(O)ccc(O)c2C1=O the growth inhibition was 99% (active).
For NC(CSSCC(N)C(=O)Nc1ccc2ccccc2c1)C(=O)Nc1ccc2ccccc2c1 (stereo not drawn), the growth inhibition was 100% (active).
In the case of CSc1c(S(C)=O)c2ccccc2n1C (stereo not drawn), the growth inhibition is reported as 11% (inactive).
In the case of CCCCCCCCCCCCCCCCNCCCCCCCC(=O)O, the growth inhibition is reported as 92% (active).
